High-throughput results as filed in PubChem BioAssay.
Tat transport = E. coli Tat export inhibitors, primary screen, MC4100, TorA-mCherry reporter, fluorescence, single point; inhibition, % at 10 µM; 0.036% of 340,000 active;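 active = mean replicate inhibition at least 50% and at least half of replicates individually reaching 50%; inconclusive = only one of the two criteria met; inactive = neither criterion met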;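 note: exported cargo escapes ClpAP degradation while cytoplasmic cargo is degraded and loses fluorescence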
E coli growth-1 = E. coli V3065 growth inhibition, primary screen, counter-screen for AddAB inhibitor project, absorbance, OD600 | 18 h | inhibition, % at 11.9 µM | 0.27% of 330,000 active | AID 449728, 2010;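 active = inhibition above the campaign's mean inhibition across all tested compounds plus 3 SD, cut at about 9.9% in these data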;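 note: uninfected addAB+ strain grown without phage in ampicillin broth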
Calb FLC = C. albicans growth inhibition with fluconazole, primary screen, CaCi-2 strain, Alamar Blue fluorescence; C. albicans CaCi-2 (fluconazole-resistant clinical isolate) + fluconazole, 48 h; AID 1979, 2009; 0.57% of 300,000 active; growth inhibition, % (test concentration not listed);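 active = growth inhibition above about 58% in most replicates, limit read from the data, passing the limit was not always enough; inconclusive = exactly half the replicates above a set limit; inactive = most replicates below a set limit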;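 note: all wells also contain fluconazole at 8 µg/ml as a sub-toxic cotreatment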
AddAB inh = growth inhibition of E. coli expressing H. pylori AddAB, primary screen, AddAB inhibitor project, absorbance | inhibition, % at 11.9 µM | 0.29% of 330,000 active; in the data active = inhibition above about 12%
phage Ecoli inh = growth loss of phage-infected E. coli, primary screen, RecBCD inhibitor project, absorbance, with phage, HTS; inhibition, % at 11.9 µM; 0.26% of 360,000 active; AID 651602, 2012; in the data active = inhibition above about 11%
E coli growth-2 = E. coli growth inhibition, primary screen, OD600; Escherichia coli growth, 23 h; stronger effect = lower value; OD600 absorbance (test concentration not listed); 0.21% of 330,000 active; AID 1053175, 2014;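 active = OD600 absorbance below the run mean of sample wells minus 3.6 SD, in any replicate, cut at about 0.56 in these data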
Of the large screens only hits and unclear results are named; the others gave an inactive call. Hits are enriched below; roughly 0.9% of the tested compounds scored in any of these assays.

COc1ccc2[nH]c(C)c(CCN3C(=O)C4CC=CCC4C3=O)c2c1 (stereo not drawn)	none
c1cncc(CNc2ccc3c(c2)OCO3)c1	none
O=C(Nc1nnc(-c2cccs2)o1)c1ccco1	none
O=C(NN=Cc1ccc[nH]1)c1cc(-c2cccs2)nc2ccccc12	none (no result: Tat transport, E coli growth-1, Calb FLC, AddAB inh, phage Ecoli inh)
NC(=NOC(=O)C1CC1)c1ccc([N+](=O)[O-])s1	none (no result: Tat transport, E coli growth-1, Calb FLC, AddAB inh, phage Ecoli inh)
CCCn1nc([N+](=O)[O-])c(C(C#N)c2nc3ccccc3s2)c(Cl)c1=O (stereo not drawn)	Calb FLC 99
COc1cccc(C(=O)Oc2c(CN3CCOCC3)cc(Cl)c3cccnc23)c1	Calb FLC 104
O=C(NN=Cc1coc2ccccc2c1=O)c1cn(-c2ccccc2)nc1-c1ccccc1	none (no result: Tat transport, E coli growth-1, Calb FLC, AddAB inh, phage Ecoli inh)
Oc1nc(Nc2ccccc2)sc1/C=C1\C=Nc2ccccc21	Calb FLC 91
CCCCC1CC1C(NC(=O)c1ccco1)c1ccc(Cl)cc1 (stereo not drawn)	none (no result: Tat transport, E coli growth-1, Calb FLC, AddAB inh, phage Ecoli inh)
Cc1cc(C)cc(NC(=O)CCC(=O)Nc2nnc(C(F)(F)F)s2)c1	none
CC(=NO)c1cc(Cl)cc(Cl)c1O	none (no result: Tat transport, E coli growth-1, Calb FLC, AddAB inh, phage Ecoli inh)
COc1ccc(C(=O)Oc2c(CN3CCOCC3)cc(Cl)c3cccnc23)cc1	Calb FLC 88
Cc1ccccc1/C=C1\SC(=S)N(/N=C/c2cc([N+](=O)[O-])ccc2O)C1=O	Calb FLC 85 (no result: E coli growth-2)
O=C(NCc1ccccc1)C(=O)NCC1OCCN1S(=O)(=O)c1cccs1 (stereo not drawn)	none
Cc1ccc(C)c(OC(=O)c2cncc(Br)c2)c1	Calb FLC 98 (no result: E coli growth-2)
CN(C)C=Nn1cnc2ccccc2c1=O	none (no result: Tat transport, E coli growth-1, Calb FLC, AddAB inh, phage Ecoli inh)
CCc1nnc(NC(=O)CN2CCN(c3nc(-c4ccccc4)cs3)CC2)s1	Calb FLC 90
CC(C)CCOC(=O)C1C(c2ccccc2)C(C(=O)O)C1c1ccccc1 (stereo not drawn)	Calb FLC 93
C[C@]12CCC3C(CC[C@H]4CC(O)CC[C@]34C)C1CCC2=NNC(=O)c1ccncc1 (stereo partly drawn)	none (no result: Tat transport, E coli growth-1, Calb FLC, AddAB inh, phage Ecoli inh)
CC(C)CC(NC(=O)c1nc[nH]c1C(=O)N1CCc2ccccc2C1)C(=O)OCc1ccccc1 (stereo not drawn)	none (no result: Tat transport, E coli growth-1, Calb FLC, AddAB inh, phage Ecoli inh)
CCc1cc(C(=O)NC2CCCc3c2cnn3-c2cccc(C)c2C)n(C)n1 (stereo not drawn)	Calb FLC 91 (no result: Tat transport, E coli growth-2)
Cc1nc(C(F)(F)F)c(C(=O)NN=C(N)c2ccccn2)s1	none (no result: Tat transport, E coli growth-1, Calb FLC, AddAB inh, phage Ecoli inh)
Oc1[nH]c2c(Cl)cc(Cl)cc2c1N=NC(=S)NCC1CCCO1 (stereo not drawn)	Calb FLC 97
Cn1cc(/C=C/c2cc[n+](C)cc2)c2cc(Cl)ccc21	Calb FLC 82
O=C(N/N=C/c1ccc(Cl)cc1Cl)Nc1ccccc1	Calb FLC 117 (no result: E coli growth-2)
CC1(C)Cc2ccccc2C(N/N=C/c2ccc([N+](=O)[O-])cc2)=N1	Calb FLC 75 (no result: E coli growth-2)
CCOc1cc(C=NNC(=O)c2ccc(CN3CCOCC3)cc2)ccc1OCc1ccccc1	none (no result: Tat transport, E coli growth-1, Calb FLC, AddAB inh, phage Ecoli inh)
COc1ccc(C(NC(C)=O)c2cc(Cl)c3cccnc3c2O)cc1OC (stereo not drawn)	none (no result: E coli growth-2)
O=c1[nH]c(-c2ccccn2)nc2ccccc12	Tat transport inconclusive
O=[N+]([O-])c1cc(S(=O)(=O)C(F)(F)F)ccc1Sc1nc2ccccc2s1	Calb FLC 111
C#CCOC(=O)CCCC(=O)NCCCCCCCC	Calb FLC 109
O=C(CN1C(=O)/C(=C/c2ccccc2)SC1=S)NNC(=O)c1ccccc1O	Calb FLC 84
Cc1ccc(-c2[nH]c3cc(C(N)=O)ccc3c(=O)c2O)cc1	none (no result: E coli growth-2)
O=C(Nc1cccc(Cl)c1)Nc1nccs1	Calb FLC 80, E coli growth-2 0.54
CCN=c1scc(-c2ccc3c(c2)NC(=O)CO3)n1N=C1CCCC1	Calb FLC 93
O=C(Oc1c(CN2CCOCC2)cc(Cl)c2cccnc12)c1ccc(F)cc1	Calb FLC 96
Cc1cccc(C(=O)ON=Cc2c(Cl)n(C)c3ccccc23)c1	none (no result: Tat transport, E coli growth-1, Calb FLC, AddAB inh, phage Ecoli inh)
CC(CC(=O)Nc1ccc(Cl)cc1C(F)(F)F)=NNC(=O)c1cccs1	none (no result: Tat transport, E coli growth-1, Calb FLC, AddAB inh, phage Ecoli inh)
COC(C(=O)NN=C(C)c1ccc(C(C)(C)C)cc1)c1ccccc1 (stereo not drawn)	none (no result: Tat transport, E coli growth-1, Calb FLC, AddAB inh, phage Ecoli inh)
S=C1NC2(CCCCC2)NN1c1ccccc1	Calb FLC 78
COc1ccc(C=Nc2oc(-c3ccccc3)cc2C#N)cc1OC	none (no result: Tat transport, E coli growth-1, Calb FLC, AddAB inh, phage Ecoli inh)
Cc1ccc(C(=O)NC(=S)NNC(=O)COc2ccc([N+](=O)[O-])cc2)cc1	none
CC[C@]1(O)CC2CN(CCc3c([nH]c4ccccc34)[C@@](C(=O)OC)(c3cc4c(cc3OC)N(C=O)C3[C@@](O)(C(=O)OC)C(OC(C)=O)[C@]5(CC)C=CCN6CC[C@]43C65)C2)C1 (stereo partly drawn)	none (no result: Tat transport, E coli growth-1, Calb FLC, AddAB inh, phage Ecoli inh)
Nc1nonc1C(=O)NN=Cc1ccncc1	none (no result: Tat transport, E coli growth-1, Calb FLC, AddAB inh, phage Ecoli inh)
O=[N+]([O-])c1ccc(/C=N/NC(=S)Nc2ccc(Cl)cc2Cl)s1	Calb FLC 107 (no result: E coli growth-2)
COc1cccc2sc(=NC(=O)CS(=O)(=O)c3ccc(Cl)cc3)n(C)c12	Calb FLC 99
Cc1cc(C(=O)CSc2nc(N)cc(N)n2)c(C)n1C1CC1	none
c1ccc(CC2CCN(C3=Nc4cccc5cccc3c45)CC2)cc1	Calb FLC 86 (no result: phage Ecoli inh)
O=C(CCc1ccccc1)NNC(=S)NC(=O)c1ccc(Cl)cc1	Calb FLC 80 (no result: Tat transport, phage Ecoli inh)
COCCCN1C(=O)C(=O)/C(=C(/O)c2ccc(OCC(C)C)cc2C)C1c1cccnc1 (stereo not drawn)	Calb FLC 106
FC(F)(F)COc1nc(OCC(F)(F)F)nc(N2CCN(c3ccccc3)CC2)n1	Calb FLC 88
CCn1cc(C(=O)O)c(=O)c2cnc(N3CCN(C(=S)NC(=O)c4ccc(OC)cc4)CC3)nc21	E coli growth-2 0.43
CC(/C=C/c1ccccc1)=NNC(=O)C(O)c1ccccc1 (stereo not drawn)	none (no result: Tat transport, E coli growth-1, Calb FLC, AddAB inh, phage Ecoli inh)
COc1cc(C2Nc3cc(Cl)c(S(N)(=O)=O)cc3S(=O)(=O)N2)cc(OC)c1OC (stereo not drawn)	none
O=c1[nH]c(-c2ccccn2)nc(C(F)(F)F)c1Br	Calb FLC 108
COc1cc(SC)ccc1C(=O)OCC(=O)NCCNC(=O)COC(=O)c1ccc(SC)cc1OC	none
COC(=O)CN1C(=O)C2C(c3ccc(C)o3)N3C(=O)CN(CCO)C(=O)[C@@]3(Cc3ccccc3)C2C1=O (stereo partly drawn)	none (no result: Tat transport, E coli growth-1, Calb FLC, AddAB inh, phage Ecoli inh)
CC(CCc1ccccc1)NC(=O)C(Cc1ccccc1)NC(N)=O (stereo not drawn)	E coli growth-2 0.53
O=C(O)CCCCCn1c(O)c(C=C2N=c3ccccc3=N2)sc1=S	Calb FLC 83
COc1cccc2sc(=NC(=O)CS(=O)(=O)c3ccc(F)cc3)n(C)c12	none
O=C(NNC(=S)NC(=O)c1cccnc1)c1ccc(Cl)cc1	E coli growth-2 0.53
O=C(Nc1nnc(-c2ccncc2)o1)c1ccc2ccccc2c1	Calb FLC 90
Cc1cc(C)c2[nH]c(O)c(N=NC(=S)NCC3CCCO3)c2c1 (stereo not drawn)	none
Nc1c(Cl)ncnc1N/N=C/c1cccc(O)c1	none (no result: E coli growth-2)
NC(=O)C1CCCNc2c(F)cc([N+](=O)[O-])cc2C(=O)NC(CCC(=O)O)C(=O)NC(CO)C(=O)N1 (stereo not drawn)	none (no result: Tat transport, E coli growth-1, Calb FLC, AddAB inh, phage Ecoli inh)
O=C(CSC(=S)N1CCOCC1)Nc1nc(=O)c2ccccc2s1	Calb FLC 52 (no result: Tat transport, phage Ecoli inh)
O=C(N/N=C/c1cccc(Cl)c1Cl)Nc1ccccc1	none (no result: E coli growth-2)
CCN1/C(=C/c2sc(-c3ccccc3C)c[n+]2C)Sc2ccccc21	Calb FLC 106 (no result: E coli growth-1, AddAB inh)
O=C1/C(=C\c2cccc(O)c2O)SC(=S)N1Cc1ccccc1	none (no result: E coli growth-2)
